Experimental findings from PubChem BioAssay AID374 (University of Pittsburgh Molecular Library Screening Center, 2006) are described below.

SMILES strings stand for the structures. About 100 (0.15%) of roughly 65,000 compounds were called active. The entries come from a sample that favours actives as a whole. A number with no mark means an inactive call.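 How the source made its calls: active means inhibition above about 50% (limit read from the data); inconclusive means inhibition over screen mean plus 3 SD, below that limit; inactive means the rest.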

Dual specificity protein phosphatase 1 (Homo sapiens), sequence (P28562 whole entry, looked up): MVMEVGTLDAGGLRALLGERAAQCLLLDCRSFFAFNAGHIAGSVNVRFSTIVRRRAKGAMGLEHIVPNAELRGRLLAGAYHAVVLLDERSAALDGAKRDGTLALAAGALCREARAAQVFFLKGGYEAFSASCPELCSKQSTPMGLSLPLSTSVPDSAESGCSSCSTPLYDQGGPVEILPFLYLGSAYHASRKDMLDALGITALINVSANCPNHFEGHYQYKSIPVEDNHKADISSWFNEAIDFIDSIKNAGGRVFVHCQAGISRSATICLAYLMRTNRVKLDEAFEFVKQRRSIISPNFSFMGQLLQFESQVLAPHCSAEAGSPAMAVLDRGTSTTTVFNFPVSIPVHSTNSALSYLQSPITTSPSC

This experiment has as its target Dual specificity protein phosphatase 1 (Homo sapiens) (UniProt P28562). Put plainly: MKP-1 phosphatase inhibitors, primary screen, biochemical, in vitro (AID 374).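 Further: 0% = DMSO max control wells and 100% = wells with enzyme stopped by NaOH.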 The conditions noted are these: recombinant MKP-1, OMFP hydrolysis fluorescence; active compounds read high;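 compounds tested at a single concentration somewhere between 10 and 100 µM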.
One may read the inhibition as the change of the read-out against control, counted positive when it falls. As to `COC(=O)N(c1ccc(OC)cc1)P1(=S)OCCC(C)O1` (stereo not given), the inhibition was 100% (active). Then `COC(=O)C(c1ccccc1)N1CCCCCC1` (stereo not given), with -10.8%; and `CCc1nc2ccccc2c(=O)n1-c1cccc(OC)c1`, with 2.83%. Then `CCN(CC)CCOC(=O)c1cc2cc(COC)ccc2o1`, with 2.26%; and `CCOC(=O)c1c(N)n(Cc2ccccc2)c2nc3ccccc3nc12`, with 32.1%.
